# Experimental data reported in PubChem BioAssay (NCI).
# This is part of a sample that, as a whole, favours compounds with a hit. Of some 83,000 tested, about 20% had one in any assay.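 The endpoint reported here, percent growth, reads 100 for growth as untreated, 0 for no net growth and -100 for all cells dead.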 Values without a mark were called inactive. Activity calls are given as the source filed them. How the source made its calls: active means growth percent below 10; inactive means the rest.
# How the values were obtained:
# Assay in all cases: NCI-60 one-dose screen, 48 h (100 = growth as untreated, 0 = no growth, -100 = all killed)
# Conditions in all cases: 10 µM unless noted
# SK-MEL-2 melanoma = test system: SK-MEL-2 melanoma
# EKVX NSCLC = test system: EKVX NSCLC
# SN12C renal = test system: SN12C renal
# UO-31 renal = test system: UO-31 renal
# TK-10 renal = test system: TK-10 renal
# CAKI-1 renal = test system: CAKI-1 renal
# A498 renal = test system: A498 renal
# CCRF-CEM leukemia = test system: CCRF-CEM leukemia
# MOLT-4 leukemia = test system: MOLT-4 leukemia
Compound,growth (SK-MEL-2 melanoma),growth (EKVX NSCLC),growth (SN12C renal),growth (UO-31 renal),growth (TK-10 renal),growth (CAKI-1 renal),growth (A498 renal),growth (CCRF-CEM leukemia),growth (MOLT-4 leukemia)
CCOC(=O)C1=C(C)NC(C)=C(C(=O)OC(C)C)C1c1cccc(C#N)c1 (centres undefined),106%,90.7%,97.8%,93.3%,106%,84.7%,83.9%,103%,88.8%
Cc1ccccc1Nc1nc(SC(C)C)nc(-c2ccccc2)c1C#N,130%,73.2%,12.1%,-40.2% (active),61.1%,38.4%,53.5%,80.9%,
CSc1ccc(/C(=N/N=C(N)N)c2ccc(Cl)cc2)cc1,-7.8% (active),35.1%,7.12% (active),10.1%,51.3%,3.83% (active),-21.6% (active),16.1%,13.4%
O=C(NCCNc1cc(-c2cn(-c3ccccc3)nc2-c2cccc(O)c2)ccn1)Nc1cc(C(F)(F)F)cc(C(F)(F)F)c1,93.7%,90.6%,95.5%,77.1%,94.4%,88.9%,76.6%,101%,84.9%
CN1CCN(Cc2ccc(NC(=O)c3cncc(C#Cc4cnc(N)nc4)c3)cc2C(F)(F)F)CC1,-65.2% (active),43.9%,11.5%,4.98% (active),17.4%,0.371% (active),-17.2% (active),30.9%,21.9%
NS(=O)(=O)c1nnc(/N=C/c2c(O)[nH]c3ccccc23)s1,114%,84.2%,101%,72.5%,142%,86.5%,107%,,126%
CCOC(=O)c1ccc(NC2=CC(=O)C(C)=C(C)C2=O)cc1,96.1%,94.6%,93.8%,73.9%,137%,69.3%,84.3%,54.4%,41.3%
NS(=O)(=O)c1cccc(Nc2nc(SCC(=O)c3ccc(Cl)cc3)nc3c2CCC3)c1,98%,97.7%,98%,90.9%,119%,86.7%,79.4%,98.3%,
